Shown are actives, neighbours in structure and some others; about 11% of the full set was active somewhere.
FLuc inh-1 = inhibitors of firefly (Photinus pyralis) luciferase; P08659; purified P. pyralis luciferase, luminescence, biochemical; Potency, µM (titrated, usually from 115 µM), usual class: inhibitors; 2.5% of 76,000 active; also: nearly all actives have a fitted effect of over 65% in size
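Cell-free enzyme assay, 10nM P. pyralis luciferase, luciferin and ATP each at 10uM. Inhibition profiled over a 6-point titration, read as luminescence.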
3T3 cytotox = cytotoxic compounds in NIH 3T3 cells; NIH 3T3 viability, CellTiter-Glo ATP luminescence, 48-72 h; Potency, µM (doses to about 96.7 µM), actives largely listed as inhibitors; 4.3% of 94,000 active; AID 1345082; also: nearly all actives have a fitted effect of over 55% in size
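Cytotoxicity is measured as loss of cellular ATP: NIH 3T3 cells (400/well) are exposed to compound for 48 or 72 hr at 37 °C, then CellTiter-Glo luminescence is imaged after 10 min at room temperature.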
NPR1 antag = blocks ANP-stimulated signaling of human Npr1 receptor; P16066; HEK293 hNpr1 GloSensor cGMP, ANP-stimulated luminescence; Potency, µM (titrated, usually from 46.3 µM), hits mostly inhibitors; 1.6% of 76,000 active; AID 1347048; calls by dose curve; also: nearly all actives have a fitted effect of over 60% in size
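Compound pre-incubated 30 min at room temperature on GloSensor-loaded HEK293 cells stably carrying hNpr1 and the pGS-40F cGMP biosensor. Stimulation uses hNppA at 0.1 nM final; luminescence is taken at baseline and 20 min post-agonist.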
HEK cytotox = kills HEK 293 cells; HEK 293 viability, ATP luminescence (CellTiter-Glo), 48-72 h; Potency, µM (titrated, usually from 115 µM), usual class: inhibitors; 6.6% of 94,000 active; AID 1345083; also: nearly all actives have a fitted effect of over 60% in size
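Cells seeded first (HEK 293, 250 cells/well), then compound added by pintool. Incubation ran 48 or 72 hr at 37 degree Celsius. CellTiter-Glo was added and luminescence imaged after 10 min at room temperature.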
FLuc SDR no ATP = firefly luciferase binding stabilization, ATP absent. shares compounds with FLuc inh-1. Purified FLuc-C-HiBiT, Nano-Glo HiBiT luminescence, no ATP. Potency, µM (top dose mostly 32.7 µM), most hits filed as activators. 7.8% of 1,300 active. AID 1963318; also: nearly all actives have a fitted effect of over 55% in size
FLuc SDR ATP = firefly luciferase binding stabilization, ATP added. shares compounds with FLuc inh-1. 8.7% of 1,300 active. Potency, µM (series often up to 32.7 µM), usual class: activators. purified FLuc-C-HiBiT + ATP, HiBiT complementation luminescence;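 also: signal reports ligand binding via conformational change of the enzyme rather than luciferase catalysis; nearly all actives have a fitted effect of over 55% in size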
FLuc inh-2 = blocks firefly luciferase enzymatic activity. shares compounds with FLuc inh-1. purified FLuc-C-HiBiT enzyme, luciferin luminescence. Potency, µM (doses to about 32.7 µM), usual class: inhibitors. 42% of 1,300 active; also: nearly all actives have a fitted effect of over 70% in size
Hits are given with their value. Unless noted, calls follow the shape of the dose curve; as a rule, active = well fitted curve in the direction sought with a large enough effect; inconclusive = small, poorly fitted or top-dose-only effect, or another doubt; inactive = no such curve, though single readings can be large; an effect the other way counts as inactive or inconclusive.

Fc1cc(Nc2cnc3ccc(-c4ccccc4)nn23)cc(N2CCOCC2)c1 was read as FLuc inh-1 12.6µM, 3T3 cytotox 31.6µM, NPR1 antag inactive, HEK cytotox 44.7µM, FLuc SDR no ATP inactive, FLuc SDR ATP inactive and FLuc inh-2 inconclusive.
For Cc1ccccc1CC(=O)N1CCC(Cc2nc(-c3cnccn3)no2)CC1 the results were FLuc inh-1 inactive, 3T3 cytotox inactive, NPR1 antag inactive and HEK cytotox inactive.
Screening CCCNC(=O)Cn1c(C)ccc(NC(=O)Nc2ccc(OC)cc2)c1=O returned FLuc inh-1 4µM, 3T3 cytotox inconclusive, NPR1 antag inactive, HEK cytotox inactive, FLuc SDR no ATP inconclusive, FLuc SDR ATP inconclusive and FLuc inh-2 6.2µM.
For CC1CCCCN1c1ncnc2c1cnn2-c1ccccc1 (stereo unspecified) the results were FLuc SDR no ATP 11µM, FLuc SDR ATP inconclusive and FLuc inh-2 1.1µM.
COc1cc(F)ccc1-c1nc(-c2c(C)noc2C)cc2c1cc(C)n2C was read as FLuc inh-1 inactive, 3T3 cytotox inconclusive, NPR1 antag inactive and HEK cytotox inconclusive.
`O=C(NCc1ccccc1)c1nc2sccn2c1-c1cccnc1` gave 3T3 cytotox inconclusive and HEK cytotox inactive.
`O=C1c2cnc(-c3cccc(CO)c3)nc2OCCN1c1ccccc1` gave FLuc inh-1 3.16µM, 3T3 cytotox 39.8µM, NPR1 antag inconclusive, HEK cytotox 39.8µM, FLuc SDR no ATP 20.2µM, FLuc SDR ATP inconclusive and FLuc inh-2 11.4µM.
Screening Cc1ccc(CN2CCc3nc(C(=O)Nc4ccccc4)oc3CC2)cc1 returned FLuc inh-1 5.01µM, 3T3 cytotox inconclusive, NPR1 antag 22.4µM, HEK cytotox inconclusive, FLuc SDR no ATP inactive, FLuc SDR ATP inactive and FLuc inh-2 inconclusive.
Screening CC(=O)Nc1ccccc1-c1c(C)nn2c1N(C(=O)Cc1ccccc1)CCC2 returned FLuc inh-1 inactive, 3T3 cytotox inconclusive, NPR1 antag inactive and HEK cytotox inactive.
`Cc1ccc(-c2cccc(COc3cnc4c(ccn4CC(=O)O)c3)c2)cc1C` gave FLuc SDR no ATP inactive, FLuc SDR ATP inactive and FLuc inh-2 inconclusive.
For Cc1c(NS(C)(=O)=O)cccc1-c1nc2ccccc2s1 the results were FLuc SDR no ATP inactive, FLuc SDR ATP inactive and FLuc inh-2 inconclusive.
Screening O=C(NC1CC1)c1nc2cccnc2n(C2CC2)c1=O returned 3T3 cytotox inactive and HEK cytotox inactive.
For CCn1nc(CC(C)C)cc1C(=O)N1CCN(CCn2cccc2)CC1 the results were FLuc inh-1 inactive, 3T3 cytotox inconclusive, NPR1 antag inactive and HEK cytotox inconclusive.
`Cc1ccc(NC(=O)Nc2ccc(C)n(CC(=O)NCC(C)C)c2=O)cc1` gave FLuc inh-1 0.89µM, 3T3 cytotox inconclusive, NPR1 antag inactive, HEK cytotox inconclusive, FLuc SDR no ATP 3.9µM, FLuc SDR ATP inconclusive and FLuc inh-2 1.1µM.
`COc1ccc2cc(C3CN(C(=O)c4cccc(CO)n4)CCO3)ccc2c1` (stereo unspecified) gave FLuc inh-1 3.55µM, 3T3 cytotox inactive, NPR1 antag inconclusive, HEK cytotox inconclusive, FLuc SDR no ATP inactive, FLuc SDR ATP inconclusive and FLuc inh-2 inconclusive.
Screening COc1cccc(OCc2nc3ccccc3n2Cc2ccccc2)c1 returned FLuc SDR no ATP inactive, FLuc SDR ATP inactive and FLuc inh-2 inactive.
Screening CNC(=O)c1cc(C2CC2)nc2onc(C3CCCN3C(=O)c3ccc(C)cc3)c12 (stereo unspecified) returned 3T3 cytotox inactive and HEK cytotox inactive.
For Clc1ccc(OCc2nc3ccccc3n2Cc2ccccc2)c(Cl)c1 the results were FLuc SDR no ATP inactive, FLuc SDR ATP inactive and FLuc inh-2 inconclusive.
`Cc1ccc(-n2nc(C)c([C@@H]3C=C[C@@H](NC(=O)NC(C)C)C3)c2C)cc1Cl` gave FLuc inh-1 3.55µM, 3T3 cytotox 63.1µM, NPR1 antag 15.8µM, HEK cytotox inconclusive, FLuc SDR no ATP inactive, FLuc SDR ATP inconclusive and FLuc inh-2 14.3µM.
For O=C1c2cnc(-c3ccsc3)nc2OCCN1c1ccccc1 the results were FLuc inh-1 7.1µM, 3T3 cytotox inconclusive, NPR1 antag inactive, HEK cytotox inconclusive, FLuc SDR no ATP inconclusive, FLuc SDR ATP inconclusive and FLuc inh-2 inconclusive.
For Cc1ccc(C(=O)Nc2ccc(-c3nc4ccccc4s3)c(O)c2)c(C)c1 the results were FLuc SDR no ATP inactive, FLuc SDR ATP inactive and FLuc inh-2 inactive.
`COc1cccc(CNc2nc3ccccc3c3nc(-c4cccc(C)c4)nn23)c1` gave FLuc SDR no ATP inactive, FLuc SDR ATP inactive and FLuc inh-2 inconclusive.
`CCC(C)NC(=O)Cn1c(C)ccc(NC(=O)Nc2ccc(C)cc2)c1=O` (stereo unspecified) gave FLuc inh-1 2µM, 3T3 cytotox inconclusive, NPR1 antag inactive, HEK cytotox inconclusive, FLuc SDR no ATP 3.1µM, FLuc SDR ATP inconclusive and FLuc inh-2 1.2µM.
Screening O=C(Cc1ccc(O)cc1)N1Cc2ccccc2CC2(CCN(Cc3ccncc3)C2)C1 (stereo unspecified) returned 3T3 cytotox inactive and HEK cytotox inactive.
`Cc1ccc(NC(=O)Nc2ccccc2)c(=O)n1CC(=O)NCC1CCCO1` (stereo unspecified) gave FLuc inh-1 14.1µM, 3T3 cytotox inconclusive, NPR1 antag inactive, HEK cytotox inactive, FLuc SDR no ATP inconclusive, FLuc SDR ATP inconclusive and FLuc inh-2 inconclusive.
COc1ccc2cc(C3CN(C(=O)CCc4n[nH]c(C)n4)CCO3)ccc2c1 (stereo unspecified) was read as FLuc inh-1 2.51µM, 3T3 cytotox inconclusive, NPR1 antag inconclusive, HEK cytotox inactive, FLuc SDR no ATP inconclusive, FLuc SDR ATP inconclusive and FLuc inh-2 9.89µM.
CC(C)c1ccc(C(=O)Nc2ccc(-c3nc4ccccc4s3)c(Cl)c2)cc1 was read as FLuc SDR no ATP inactive, FLuc SDR ATP inactive and FLuc inh-2 inactive.
